In PubChem BioAssay (NCI):
This is part of a sample that, as a whole, favours compounds with a hit. Of some 83,000 tested, about 20% had one in any assay.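 The endpoint reported here, percent growth, reads 100 for growth as untreated, 0 for no net growth and -100 for all cells dead.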 Active and inactive are the calls of the source.

The compounds below were run on SN12C renal (assay: NCI-60 one-dose screen, 48 h (100 = growth as untreated, 0 = no growth, -100 = all killed)). Conditions: 10 µM unless noted.
Protocol: Growth inhibition of the SN12C human tumor cell line is measured as a screen for anti-cancer activity. Cells are grown in 96 well plates and exposed to the test compound for 48 hours. Compounds are tested at a single concentration, which is 10^-5 M for most compounds. The reported endpoint is percent growth (GI% or GIPRCNT), where numbers from 0 - 100% represent growth inhibition, and numbers from -100% - 0 represent cell death. For example, a value of 40 represents 60% growth inhibition. A value of 0 means no net growth occurred over the course of the experiment. A value of -40 indicates 40% of cells at the beginning of the experiment died by the end of the experiment. A value of -100 means all cells are dead at the end of the experiment.
NCI-60 Human Tumor Cell Lines Screen was performed using the standard one-dose NCI protocol, which is described in more detail at https://dtp.cancer.gov/discovery_development/nci-60/default.htm.
Compounds with GIPRCNT values below 10 were considered active. Activity score was based on GIPRCNT using the following formula: […]
Score is 0 for GIPRCNT values of 100 or above, 50 for GIPRCNT values of 0, and 100 for GIPRCNT values of -100.

| SMILES | growth |
| --- | --- |
| c1ccc2c(-c3nc(-c4c[nH]c5ncccc45)cs3)c[nH]c2c1 | 76.7% (inactive) |
| Cn1cc(-c2csc(-c3cn(C(=O)OC(C)(C)C)c4ccc(Br)cc34)n2)c2cccnc21 | 87.4% (inactive) |
| Cn1c(/C(C#N)=C/c2ccc3ccccc3c2)cc2ccccc21 | 33.5% (inactive) |
| C=C(C)[C@@H]1CC[C@]2(C(=O)N3CCCNCC3)CC[C@]3(C)[C@H](CC[C@@H]4[C@@]5(C)CCC(=O)C(C)(C)[C@@H]5CC[C@]43C)[C@@H]12 | 84% (inactive) |
| Cn1cc(-c2nc(-c3cn(C)c4ncccc34)cs2)c2ccccc21 | 52.8% (inactive) |
| O=C(O)c1cccc2c1Cc1cc([N+](=O)[O-])ccc1-2 | 103% (inactive) |
| CC1(c2ccccc2)OC1C(=O)O (stereo not given) | 106% (inactive) |
| CNC(=O)c1cc(Oc2ccc3nc(NC(=O)Nc4ccc(Cl)cc4)sc3c2)ccn1 | 62.3% (inactive) |
| C#Cc1cc2c(N)c(C(=O)c3cc(OC)c(OC)c(OC)c3)[nH]c2cc1OC | 67.9% (inactive) |
| O=c1c(CNc2ccc(S(=O)(=O)Nc3ncccn3)cc2)coc2ccccc12 | 90.1% (inactive) |
| NC1=NN(c2ccccc2)C(=O)/C1=C/c1ccc(Cl)cc1 | 94.6% (inactive) |
| Cc1cc(C)c(NC(=O)c2sc3nc4c(cc3c2N)CCCC4)c(C)c1 | 50% (inactive) |
| COc1cc(NC(C)CN(CC(C)C)C(C)C)c2ncccc2c1 (stereo not given) | 104% (inactive) |
| Fc1ccc(Nc2nnc(-c3ccc(Cl)cc3)o2)cc1 | 103% (inactive) |
| C=C(C)[C@@H]1CC[C@]2(C=O)CC[C@]3(C)[C@H](CC[C@@H]4[C@@]5(C)C/C(=C/c6cccnc6)C(=O)C(C)(C)[C@@H]5CC[C@]43C)[C@@H]12 | 77.1% (inactive) |
| CC1(C)C(=O)/C(=C\c2cccnc2)C[C@]2(C)[C@H]3CC[C@@H]4[C@@H](C(=O)/C=C/c5ccncc5)CC[C@@]4(C)[C@]3(C)CC[C@@H]12 | 8.09% (active) |
| Cc1nn2c(-c3nc4cc(Cl)c(Cl)cc4[nH]3)c(-c3ccc(F)cc3)nc2s1 | 34% (inactive) |
| Nc1ccc(Br)cn1 | 96.3% (inactive) |
| O=C1c2ccccc2C(=Cc2ccccc2)c2ccccc21 | 22.3% (inactive) |
| Nc1ccccc1NC(=O)c1ccc(CN2CCC/C(=C\c3ccccn3)C2=O)cc1 | 48.2% (inactive) |

| SMILES | growth |
| --- | --- |
| COc1ccc(/C=C/C(=O)c2ccc([N+](=O)[O-])cc2)cc1 | 102% (inactive) |
| CCSc1sc(-c2ccc(C)cc2)nc1[P+](c1ccccc1)(c1ccccc1)c1ccccc1 | 2.07% (active) |
| CC1(C)NC2=C(C(Nc3cccnc3)N1)C(c1ccc([N+](=O)[O-])cc1)C(C(=O)c1ccc(N=[N+]=[N-])cc1)O2 (stereo not given) | 101% (inactive) |
| C[C@@H](Oc1ccc(C(=O)NS(=O)(=O)C(C)(C)C)cc1C(F)(F)F)c1ccc(Oc2ccccc2)cn1 | 61.2% (inactive) |
| CCN1CCN(C(=O)[C@@]2(C)CC[C@]3(C)CC[C@]4(C)C(=CC(=O)[C@@H]5[C@@]6(C)CC[C@H](OC7C[C@@H](O)[C@@H](O)C(C)O7)C(C)(C)[C@@H]6CC[C@]54C)[C@@H]3C2)CC1 (stereo not given in full) | -64.7% (active) |
| Cc1csc(-c2ccc3c(c2)COC3(CCCN(C)C)c2ccc(F)cc2)c1 (stereo not given) | 62.7% (inactive) |
| Cn1cc(-c2csc(-c3cn(CCN)c4ccccc34)n2)c2cccnc21 | 54.1% (inactive) |
| CCN(CC)C(=O)CCCCCn1c2ccccc2c2c3c(c4c5ccccc5[nH]c4c21)C(=O)N(O)C3=O | 33.2% (inactive) |
| CC[C@H](CC[C@@H](C)[C@H]1CC[C@H]2[C@@H]3/C(=C/c4cccnc4)C(=O)C4=CC(=O)CC[C@]4(C)[C@H]3CC[C@]12C)C(C)C | 86.3% (inactive) |
| COc1ccc(CCN2C(=O)C(C)(C)SC2=S)cc1OC | 96% (inactive) |
| Cc1nnc2nc(N)[nH]n2c1=O | 118% (inactive) |
| N=c1ccc2nc3c(cc(N)c4ccccc43)oc-2c1 | -95.2% (active) |
| CN(C)CCCC1(c2ccc(F)cc2)OCc2cc(-c3ccc(C(F)(F)F)nc3)ccc21 (stereo not given) | 75.1% (inactive) |
| CC(=O)Cc1nsc(NC(=O)c2ccoc2COc2ccccc2)n1 | 90.2% (inactive) |
| N#C/C(=C\c1ccc(-c2ccccc2)o1)c1nc(-c2ccco2)cs1 | 92.3% (inactive) |
| CC(=O)c1c(C)[nH]c(-c2nc3ccc(N4CCN(C)CC4)cc3[nH]2)c1-c1ccc(N(C)C)cc1 | 48.2% (inactive) |
| COc1ccc(-c2cc(/C=C/C(=O)c3ccc(N)cc3)[nH]n2)cc1 | 18.4% (inactive) |
| COc1cc(-c2cc3cc(O)ccc3oc2=O)cc(OC)c1OC | 93.6% (inactive) |
| COC(=O)[C@]12CC[C@@H](C)[C@H](C)[C@@H]1C1=CC[C@@H]3[C@@]4(C)C=C(O)C(=O)C(C)=C4CC[C@@]3(C)[C@]1(C)CC2 | 18.9% (inactive) |
| CC(C)=CCC[C@](C)(O)[C@H]1CC[C@]2(C)[C@@H]1CC[C@@H]1[C@@]3(C)C/C(=C/c4ccc(Br)cc4)C(=O)C(C)(C)[C@@H]3CC[C@]12C | 88% (inactive) |
